Source: PubChem BioAssay (SRMLSC)
Autofluor 339 = intrinsic fluorescence of library compounds, ex339/em460 – biochemical, MLSMR library, data from DPM-DC assay, artefact control, profiling panel | compound autofluorescence, ex339/em460 nm, NADH buffer; active compounds read high; 1 = no-compound wells, NADH background | fluorescence fold increase at 10 µM | actives 5.5% (n = 65,000) | AID 709;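 active = at 10 µM, mean starting fluorescence two-fold or more over control wells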;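 note: signal is the first read of a kinetic run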
DPM-DC inhibit = S. pneumoniae DPM-DC inhibition; purified DPM-DC, PK/LDH coupled NADH fluorescence; calls only at 10 µM; actives 0.49% (n = 65,000);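 active = the 320 compounds with the highest percent inhibition in the single-dose primary screen, excluding strongly autofluorescent ones, cut at about 32% in these data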;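 note: kinetic rate of NADH fluorescence loss reporting ADP formed by the decarboxylase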
Spn PMK inh = inhibitors of Streptococcus pneumoniae phosphomevalonate kinase; purified PMK, PK/LDH-coupled NADH absorbance 340 nm; actives 0.49% (n = 65,000); inhibition, % at 10 µM;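 active = top-ranked compounds by inhibition in the single 10 µM screen, taking a fixed number of the strongest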;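 note: 0% = full reaction with DMSO carrier and 100% = background rate without enzyme reaction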
Abs 340nm = compounds absorbing at 340 nm | 65,000 tested, under 10 active | fold change at 10 µM | compound absorbance at 340 nm, fold over control;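 active = at 10 µM dose, initial 340 nm absorbance at least 2 fold that of control wells; inactive = change under 2 fold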;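 note: initial absorbance extrapolated from kinetic A340 decline of NADH oxidation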
NADH coupling = inhibition of NAD/NADH coupling enzymes, library profiling. AID 774. coupled PK/LDH NADH assays, four targets. actives 0.02% (n = 65,000). IC50, µM (titrated, usually from 10 µM), without a hit: at the top dose inhibition;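 active = single-dose screening hits from any of four coupled enzyme assays that gave an IC50 when retested across doses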;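 note: the DPM-DC format reads NADH fluorescence rather than 340 nm absorbance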
MK inhibit = blocks S. pneumoniae mevalonate kinase; inhibition, % at 10 µM; purified MK, PK/LDH-coupled NADH absorbance 340 nm; actives 0.48% (n = 65,000);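 active = ranked among the strongest by inhibition in the single 10 µM screen, a fixed top-ranked set picked for dose follow-up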
* hit, by the source's call; i = inactive; x = not tested or not shown; + = active, no number. This is a sample that favours compounds with a hit; in the whole collection about 6.3% have one here.

SMILES | Autofluor 339 | DPM-DC inhibit | Spn PMK inh | Abs 340nm | NADH coupling | MK inhibit
CC(=O)Nc1nonc1NC(=O)CSc1nc2ccccc2o1 | 1.02 | i | 14.0 | 0.99 | 5.0% | 0.0
COc1ccc(CNCCNC(=O)c2ccco2)c(OC)c1OC | 1.15 | i | 7.0 | 1.04 | 3.0% | 1.0
COc1ccc2cc3cc(C(=O)NCCN4CCN(Cc5ccccc5)CC4)oc3nc2c1 | 5.16* | x | 12.0 | 1.11 | 8.0% | 3.0
O=c1c2[nH]c3cccc(Cl)c3c2ncn1Cc1ccncc1 | 1.49 | i | 1.0 | 1.02 | 4.0% | 12.0
Cc1cccc(NC(=O)CCn2ccnc2C)c1 | 1.04 | i | 6.0 | 0.98 | 1.0% | 0.0
Cc1nc2cc(-c3cccc(F)c3)nn2c(N2CCOCC2)c1C | 1.28 | i | 23.0 | 1.04 | 9.0% | 0.0
COc1ccc(C2(C(=O)N3CCCC3)CCOCC2)cc1OC | 1.03 | i | 1.0 | 1.04 | 2.0% | 8.0
Cc1nc(NC2=NCN(Cc3ccc4c(c3)OCO4)CN2)nc2ccccc12 | 1.07 | i | 5.0 | 1.01 | 5.0% | 9.0
CCn1cc(C(C)NC(=O)COc2ccc(Cl)cc2C)c(C)n1 (stereo not given) | 1.03 | i | 9.0 | 0.99 | 11.0% | 7.0
CCCCS(=O)(=O)C(=C1Nc2ccccc2N1)S(=O)(=O)CCCC | 1.24 | i | 26.0* | 1.05 | 15.0% | 13.0
O=C1c2ccccc2S(=O)(=O)N1CCOc1ccc(F)cc1 | 1.03 | i | 9.0 | 1.01 | 3.0% | 0.0
Cc1oc2c(c1C(=O)NC(Cc1c[nH]c3ccccc13)C(=O)O)CCCC2 (stereo not given) | 1.07 | i | 10.0 | 1.01 | 6.0% | 3.0
O=c1oc2ccccc2n1CCn1c2ccccc2c2nc3ccccc3nc21 | 1.54 | i | 9.0* | 1 | 8.0% | 10.0
CCOC(=O)Cn1c2ccccc2c2nc3ccccc3nc21 | 2.89* | i | 6.0 | 1.11 | 3.0% | 2.0
Cc1cccn2c(=O)c3cc(C(=O)NC4CCCC4)c(=N)n(C4CCCC4)c3nc12 | 2.35* | x | 0.0 | 1.02 | 2.0% | 6.0
O=C1CC(O)(C(F)F)Oc2ccc3ccccc3c21 (stereo not given) | 3.73* | x | 7.0 | 1.04 | 10.0% | 13.0
CC(=O)C1=C(O)C(=O)N(c2cccc(C(=O)O)c2)C1c1ccc(F)cc1 (stereo not given) | 1.12 | i | 9.0 | 1.1 | 10.0% | 11.0
N#CCCN(C(=O)COC(=O)c1ccc2c(c1)NC(=O)CS2)c1ccc2c(c1)OCCO2 | 1.11 | i | 0.0 | 1.03 | 4.0% | 11.0
COc1ccc(-c2cc(C(F)(F)F)n3nc(C(=O)Nc4cc(C)on4)cc3n2)cc1OC | 3.82* | x | 2.0 | 1.14 | 1.0% | 0.0
Cc1cccc(OCC(O)Cn2c(-n3nc(C)cc3C)nc3c2c(=O)[nH]c(=O)n3C)c1 (stereo not given) | 2.92* | + | 11.0 | 0.98 | 19.0% | 13.0
Cc1ccc(CNc2oc(-c3cccs3)nc2C#N)cc1 | 3.65* | x | 5.0 | 1.05 | 5.0% | 5.0
COc1cccc(-c2nnc(SCC(=O)N3CC(C)CC(C)C3)o2)c1 (stereo not given) | 1.06 | i | 11.0 | 1.01 | 6.0% | 8.0
CCOC(=O)c1c(Nc2nc(C)c(C(=O)NC)s2)sc(C)c1C | 1.08 | + | 16.0 | 1.15 | 30.0% | 33.0
CCCCC(CC)CNC(=O)C1CCCN(S(=O)(=O)c2cnc[nH]2)C1 (stereo not given) | 1.01 | i | 2.0 | 0.99 | 1.0% | 2.0
COc1ccc(OC)c(NC(=O)CNC(=O)Cn2ccc3ccccc3c2=O)c1 | 1.19 | i | 30.0* | 1.07 | 14.0% | 6.0
SMILES | Autofluor 339 | DPM-DC inhibit | Spn PMK inh | Abs 340nm | NADH coupling | MK inhibit
COc1ccc(-c2noc(CN(C(=O)C(C)(C)C)C(C)C)n2)cc1 | 1.04 | i | 12.0 | 0.99 | 3.0% | 6.0
COc1ccc(-c2oc3ncnc(NCCN4CCOCC4)c3c2-c2ccc(OC)cc2)cc1 | 3.8* | x | 8.0 | 1.07 | 9.0% | 9.0
COc1ccc(N2CCN(C(=O)CC3NC4CCCCC4NC3=O)CC2)cc1 (stereo not given) | 1.06 | i | 3.0 | 1.01 | 4.0% | 8.0
O=c1cc(CSc2ccc(Cl)cc2)nc(N2CCCCC2)[nH]1 | 1.08 | i | 0.0 | 1.05 | 5.0% | 14.0
CCn1c(SCC(=O)Nc2ccc(NC(C)=O)cc2)nnc1C1CC1 | 1.09 | i | 19.0 | 0.98 | 10.0% | 7.0
COc1ccc(CN2CCN(c3cc(C)nc4c5c(C)cc(C)nc5nn34)CC2)cc1F | 3.89* | x | 5.0 | 1 | 8.0% | 11.0
COc1cc(-c2nnc(SCC(=O)c3ccccc3)o2)cc(OC)c1OC | 1.12 | i | 14.0 | 1.01 | 5.0% | 0.0
O=C(C(c1ccccc1)c1ccccc1)N1CCN(Cc2ccccn2)CC1 | 1.04 | i | 2.0 | 1.06 | 6.0% | 52.0*
CC(C)CNC(=O)COc1ccc2c3c(c(=O)oc2c1)CCC3 | 2.04* | + | 15.0 | 1.06 | 19.0% | 3.0
O=C(Nc1cccnc1)c1coc(=O)c2ccccc12 | 1.5 | i | 11.0 | 1.01 | 10.0% | 5.0
CCN1CCN(C(=O)c2cnn3c(C(F)F)cc(-c4ccc(C)cc4)nc23)CC1 | 2.27* | i | 9.0 | 1.12 | 13.0% | 9.0
Cc1ccc(C)c(-c2nnc(OCC(=O)Nc3cc(C)on3)c3ccccc23)c1 | 1.08 | i | 12.0 | 0.98 | 6.0% | 5.0
O=C(CCC1CCCCC1)Nc1c2c(nn1-c1ccc(F)cc1)CS(=O)C2 (stereo not given) | 1.03 | i | 17.0 | 0.99 | 9.0% | 11.0
COc1ccc2[nH]c(=O)c(CN(C(=O)NC3CCCCC3)C3CCCCC3)cc2c1 | 2.84* | i | 13.0 | 1.07 | 12.0% | 2.0
CCCC(C(=O)NC1CCCC1)N(CCCN1CCOCC1)C(=O)c1snc(C(N)=O)c1N (stereo not given) | 2.16* | i | 11.0 | 1.04 | 10.0% | 0.0
Cc1cc(N2CCN(c3ccccc3)CC2)nc(-n2nc(C)cc2C)n1 | 1.06 | i | 3.0 | 1 | 3.0% | 5.0
COc1ccc(C2C(C(=O)N3CCOCC3)=C(C)NC3=C2C(=O)CC(C)(C)C3)c(OC)c1 (stereo not given) | 4.77* | x | 3.0 | 1.07 | 4.0% | 4.0
CCOc1ccc(Nc2oc(-c3ccco3)nc2C#N)cc1 | 1.31 | i | 0.0 | 1.08 | 3.0% | 9.0
CCOc1ccc(OCC)c(NC(=O)c2ccc(CNc3c(N4CCOCC4)c(=O)c3=O)cc2)c1 | 1.09 | i | 19.0 | 1.01 | 7.0% | 3.0
O=C(O)c1cc(-c2ccco2)[nH]n1 | 1.09 | i | 6.0 | 1 | 2.0% | 1.0
CC1=C(C#N)C(C)C2=C(CC(C)(C)CC2=O)N1 (stereo not given) | 2.12* | x | 0.0 | 1.1 | 4.0% | 7.0
CCNC(=O)CC1C(=O)N(c2ccc(F)cc2)C(=O)N1CCC(C)C (stereo not given) | 0.96 | i | 9.0 | 0.99 | 5.0% | 14.0
COc1ccc(CCNc2oc(-c3ccco3)nc2C#N)cc1 | 2.38* | i | 13.0 | 1.02 | 6.0% | 8.0
O=C1c2ccccc2NC(c2ccccc2)N1c1ccc(O)cc1 (stereo not given) | 1.59 | i | 13.0 | 1.06 | 9.0% | 13.0
CCOc1ccccc1CN(CCc1ccc2c(c1)OCO2)Cc1ccccn1 | 1.03 | i | 0.0 | 1.04 | 11.0% | 33.0
COc1cccc(C(=O)N(Cc2cc3cc(C)ccc3[nH]c2=O)CC2CCCO2)c1 (stereo not given) | 1.79 | i | 9.0 | 1.07 | 7.0% | 7.0
